Most compounds without a hit are left out; they make up all but 1.2% or so of the library.
MLL AF4-AF9 inh: inhibitors of AF4 peptide binding to AF9, primary screen, biochemical, AlphaScreen, biotin-AF4 peptide, FLAG-AF9, single point; Protein AF-9 (Homo sapiens), P42568; AID 651704, 2012; inhibition, % at 10 µM; 350,000 tested, 0.47% active;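 active = every replicate reaching a set inhibition limit, whatever the replicate mean, cut at about 25% in these data; inconclusive = mean inhibition reaches that limit but some replicates miss it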
RAD54 branch: inhibitors of human RAD54 branch migration, primary screen, biochemical, fluorescence, single point | RAD54 Holliday junction branch migration, FAM/BHQ fluorescence | inhibition, % at 10.4 µM | 360,000 tested, 0.14% active | AID 602329, 2012;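 active = mean normalized replicate activity at least 40 and at least half of replicates scoring 40 or more; inconclusive = only one of the two criteria met; inactive = mean below 40 and under half of replicates reaching 40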;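 note: inhibitors cause a drop in the FAM fluorescence signal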
RAD52 inh: RAD52 DNA annealing inhibitors, primary screen, biochemical, FRET, single point, set 2; 360,000 tested, 0.46% active; DNA repair protein RAD52 homolog (Homo sapiens), P43351; recombinant RAD52 DNA annealing, FRET fluorescence; inhibition, % at 18.7 µM;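 active = every replicate showing at least 50% inhibition; inconclusive = mean inhibition at least 50% but not in every replicate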
Target sequence (P43351 whole entry, looked up): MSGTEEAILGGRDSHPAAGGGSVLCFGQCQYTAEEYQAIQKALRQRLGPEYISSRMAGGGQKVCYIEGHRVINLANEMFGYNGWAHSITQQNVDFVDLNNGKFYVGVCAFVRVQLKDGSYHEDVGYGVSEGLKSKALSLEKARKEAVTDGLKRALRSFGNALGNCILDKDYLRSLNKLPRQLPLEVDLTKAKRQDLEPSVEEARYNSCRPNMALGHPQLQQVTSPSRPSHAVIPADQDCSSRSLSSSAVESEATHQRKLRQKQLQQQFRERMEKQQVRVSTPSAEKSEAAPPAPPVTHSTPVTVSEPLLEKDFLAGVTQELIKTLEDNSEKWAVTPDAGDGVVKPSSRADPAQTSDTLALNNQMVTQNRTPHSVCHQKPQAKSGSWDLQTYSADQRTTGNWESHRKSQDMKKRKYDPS
CASP6 VEID inh: human caspase-6 inhibitors, primary screen, biochemical, VEID-R110 fluorescence, single point, set 2; purified caspase-6, Z-VEID-R110 cleavage fluorescence; P55212; AID 686996, 2013; 350,000 tested, 0.53% active; inhibition, % at 12.5 µM;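 active = mean inhibition across replicates at least about 35%, with every replicate also reaching that limit, limit read from the data; inconclusive = only one of the two criteria met; inactive = neither criterion met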
N-glyco inh: increase of ERlucT glycosylation luciferase signal, primary screen, N-linked glycosylation inhibitor project, D54 ERlucT cells, luminescence, set 2; D54 ERlucT glycosylation luciferase reporter, 24 h; percent of 100 nM tunicamycin response; 360,000 tested, 0.23% active; reporter increase, % at 12.5 µM;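 active = mean luciferase reporter signal, scaled so untreated is 0 and the glycosylation-blocking control 100, at or above a set limit in every replicate; inconclusive = mean reaches the limit but not every replicate does; inactive = mean below the limit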;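 note: luciferase carries N-glycosylation sites so blocking glycosylation raises the light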
A number is an active result; - = inactive; ? = inconclusive; . = not tested or not shown; ! = not confirmed by another sample.

SMILES | MLL AF4-AF9 inh | RAD54 branch | RAD52 inh | CASP6 VEID inh | N-glyco inh
C[C@@H]1CN([C@H](C)CO)C(=O)Cc2cc(NC(=O)CCCN(C)C)ccc2O[C@@H]1CN(C)Cc1ccc(-c2ccccc2)cc1 | - | - | 79 | - | .
C#CCOCCOCCOCCNc1nc(N2CCN(C(=O)[C@H](CCCCN)n3cc([C@@H](N)[C@H](C)CC)nn3)CC2)nc(N2CCN(C(=O)[C@H](CCC(=O)O)n3cc([C@@H](N)CCCCN)nn3)CC2)n1 | 33.6 | - | - | - | -
COc1ccc2c3c([nH]c2c1)[C@@H](CO)NCC31CCN(Cc2ccc(F)cc2)CC1 | . | . | 72 | . | .
C[C@H](CO)N1C[C@H](C)[C@H](CN(C)S(=O)(=O)c2ccc(Cl)cc2)Oc2c(NC(=O)c3nc4ccccc4s3)cccc2C1=O | - | - | - | - | .
CC1CCCCC12NC(=O)N(Cc1cc(=O)n3ccsc3n1)C2=O (centres undefined) | - | - | - | 41.9 | -
O=C(O)CN1C(=O)C2C3C=CC(C2C1=O)C1C(=O)N(CC(=O)O)C(=O)C31 (centres undefined) | - | . | - | - | -
C[C@H](CO)N1C[C@H](C)[C@H](CN(C)C(=O)c2ccncc2)Oc2ncc(C3=CCCCC3)cc2C1=O | - | - | - | - | .
Cc1cc(C)n(CCc2nc(-c3ccco3)cs2)n1 | - | - | - | 58 | -
Cc1ccc2oc(=O)c3cc(C(=O)NCCCN4CC(C)CC(C)C4)sc3c2c1 (centres undefined) | - | - | - | - | -
COC(=O)c1cc(C(=O)c2c(C)cc3ccccn23)cc([N+](=O)[O-])c1 | - | - | - | - | ?
COC(=O)Cc1cc(=O)n(-c2nc3ccccc3[nH]2)[nH]1 | - | . | - | 44 | -
O=C(Nc1ccccc1F)N1C[C@@H]2[C@H](c3ccccc31)[C@H](CO)N2C(=O)c1ccc(F)cc1 | - | - | - | - | .
O=C(C[C@@H]1C[C@@H]2c3cc(NC(=O)c4ccc5c(c4)OCO5)ccc3O[C@@H]2[C@H](CO)O1)NCc1cccc(F)c1 | - | - | - | - | .
C[C@@H]1CCCCO[C@H](CN(C)C(=O)Nc2cccc3ccccc23)[C@H](C)CN([C@@H](C)CO)C(=O)c2cc(NC(=O)Nc3ccc(C(F)(F)F)cc3)ccc2O1 | - | - | - | - | .
NC(=O)CC(NC(=O)Cc1ccc(Cl)cc1)c1ccc(NCC2CC2)c([N+](=O)[O-])c1 (centres undefined) | - | - | - | - | 43
COCC(=O)N1CC2(CN(Cc3nccs3)C2)c2c(n(C)c3cc(OC)ccc23)[C@@H]1CO | - | . | . | . | .
CN(C)C(=O)c1cccc(-c2cnc3c(NC=O)cc(-c4ccccc4Cl)cn23)c1 | - | - | - | - | 35
Cn1c2c(c3ccccc31)CCN1CCC[C@]21c1ccccc1 | 26 | - | - | - | -
CCC1=NN(C(=O)c2ccc(Cl)cc2)C(O)(c2ccc(C)cc2)C1 (centres undefined) | - | - | - | 48 | -
COc1cc(N)c2ncccc2c1OC | - | - | - | - | -
O=C(NC[C@@H]1CC[C@@H]2[C@@H](CN2S(=O)(=O)c2ccccc2[N+](=O)[O-])O1)C1CCOCC1 | 28.0 | . | - | 53.5 | .
O=C(COC(=O)Cc1ccc(F)cc1)NCc1ccco1 | - | . | - | - | -
COc1ccc2c3c([nH]c2c1)[C@@H](CO)N(C(=O)CN(C)C)CC31CN(Cc2ccccc2)C1 | - | . | 60 | . | .
Cc1ccc(NC(=O)c2ccc(Cl)cc2[N+](=O)[O-])nc1 | - | . | - | - | 31
C[C@H](CO)N1C[C@H](C)[C@@H](CN(C)C(=O)CN(C)C)Oc2cc(C#Cc3ccc(F)cc3)ccc2S1(=O)=O | - | - | 52.0 | - | .
SMILES | MLL AF4-AF9 inh | RAD54 branch | RAD52 inh | CASP6 VEID inh | N-glyco inh
COc1ccc2c3c(n(C)c2c1)[C@H](CO)N(Cc1ccc2c(c1)OCO2)CC31CN(C(=O)C2CC2)C1 | - | . | - | - | .
C[C@H](CO)N1C[C@H](C)[C@H](CN(C)S(=O)(=O)c2ccc(F)cc2)Oc2c(NC(=O)c3cnccn3)cccc2C1=O | - | . | - | - | .
COc1ccc(NC(=O)N(C)C[C@@H]2Oc3ccc(N(C)C)cc3C(=O)N([C@H](C)CO)C[C@H]2C)cc1 | - | - | - | - | .
Cc1cc2ccccn2c1C(=O)c1cc([N+](=O)[O-])cc([N+](=O)[O-])c1 | 33 | . | - | - | -
Cc1cccc(-c2ccc([C@@H]3[C@@H](CO)N4CCCCN(S(=O)(=O)c5cn(C)cn5)C[C@@H]34)cc2)c1 | - | - | - | - | .
C[C@@H]1CN([C@@H](C)CO)C(=O)c2cc(NS(=O)(=O)c3ccc(F)cc3)ccc2O[C@@H](C)CCCCO[C@H]1CN(C)CC1CC1 | - | - | - | - | .
C[C@H]1CN([C@@H](C)CO)C(=O)c2cc(NC(=O)Cc3cn(C)c4ccccc34)ccc2O[C@H]1CN(C)S(=O)(=O)c1ccccc1 | - | - | - | - | .
O=C1O[C@H](c2ccccc2)[C@H](c2ccccc2)N2[C@H]1[C@@H](C(=O)N1CCCCCCC1)[C@]1(C(=O)Nc3ccc(C#CCCO)cc31)[C@H]2c1ccc(O)cc1 | - | - | - | - | .
Fc1cccc(-c2ccc(C3[C@@H]4CN(Cc5ccccc5F)C[C@H]3N4)cc2)c1 (some centres undefined) | - | . | 83! | - | .
O=c1c(-c2c(O)cc(O)c3c(=O)cc(-c4ccc(O)cc4)oc23)c(-c2ccc(O)cc2)oc2cc(O)cc(O)c12 | - | - | - | 83 | -
COc1ccc(OC)c(NC(=O)COC(=O)c2cc3c(s2)CCC3)c1 | - | . | - | - | -
NC(=O)CC(NC(=O)Cc1ccc(Br)cc1)c1ccc(NCC2CC2)c([N+](=O)[O-])c1 (centres undefined) | - | - | - | - | 45
CCN1[C@H](C(=O)NCCCN(C)C)[C@@H](CO)[C@@H]2Cn3c(ccc(C4=CCCC4)c3=O)[C@@H]21 | - | . | - | - | .
Cn1nc(-c2ccc(N3CCOCC3)c(NS(=O)(=O)c3ccc(Cl)cc3)c2)c2ccccc2c1=O | . | - | . | . | -
CC=Cc1ccc2n(c1=O)C[C@@H]1[C@@H](CO)[C@H](C(=O)NCc3ccc4c(c3)OCO4)[C@H]2N1C(=O)C1CC1 (mixture of isomers) | - | - | 55 | - | .
Cc1ccc2c(c1)C(=O)N1[C@H]3c4cc(Br)ccc4OC[C@@H]3[C@H](c3ccccc3)[C@]1(C)C(=O)N2 | . | - | - | - | 27
COc1cccc(-c2cnc3c(NC=O)cc(-c4ccc(N5CCN(C)CC5)cc4)cn23)c1 | 35 | - | - | . | -
COc1ccc(Cl)cc1/C=C/c1ccc2cccc(O)c2n1 | - | . | - | - | -
C[C@H]1CN([C@@H](C)CO)C(=O)c2cc(NC(=O)C3CCCCC3)ccc2O[C@@H]1CN(C)CC1CC1 | - | - | - | . | .
Cc1ccc(S(=O)(=O)N(C)C[C@@H]2OCCCC[C@@H](C)Oc3ccc(NC(=O)NC4CCCCC4)cc3C(=O)N([C@H](C)CO)C[C@H]2C)cc1 | - | - | - | - | .
O=C(NCCCCNC(=O)C(F)(F)F)C(F)(F)F | 25 | . | - | - | -
COc1cc(OC)cc(C(=O)N2CCN(C(=O)c3ccc(OC)c(OC)c3)CC2)c1 | . | - | . | . | -
